Measles inh – inhibitors of measles virus growth in infected cells; infected Vero cells, GFP fluorescence, 64 h; active compounds read low; z-score (concentration not given with the values); 0.1% of 33,000 active; AID 745; in the data active = z-score below about -3
* marks the source's active call; other numbers are inactive results. Many of the other results were omitted from the sample, so hits are more common in it than they were.

SMILES | Measles inh
O=C(Nc1cccc(Cl)c1)C1c2ccccc2C(=O)N2CCCCC12 (centres undefined) | -0.87
COc1ccc(C=Cc2nc3ccccc3c(=O)n2-c2ccc(C)cc2C)cc1 | 0.2
C1CN2C(C3CC3)N2C1 (centres undefined) | -1.23
Cc1ccc(-n2c(C=Cc3ccccc3)nc3ccccc3c2=O)c(C)c1 | -0.69
Cc1ccc(-n2c(C=Cc3cccc(F)c3)nc3ccccc3c2=O)c(C)c1 | -3.19*

Assay outcomes as filed in PubChem BioAssay.
